Test [1] can be described thus: NCI Yeast Anticancer Drug Screen. Data for the rad50 strain (AID 155).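 Also: 0% = growth of vehicle-only cultures of the same strain.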 As to conditions: S. cerevisiae rad50 strain growth inhibition; at 50.0 µM; hits give high values. In short, it runs like this:
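Growth of the mutant yeast was measured after compound exposure and referenced to vehicle-treated cultures.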

A short description of test [2]: NCI Yeast Anticancer Drug Screen. Data for the mec2-1 strain (AID 157). As to conditions: S. cerevisiae mec2-1 strain, at 50.0 µM, hits give high values. In short, it runs like this:
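Growth inhibition is read against vehicle-treated controls after compound exposure of the mec2-1 yeast strain, which is defective in DNA damage repair or cell cycle control.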

Test [3] can be described thus: NCI Yeast Anticancer Drug Screen. Data for the sgs1 mgt1 strain (AID 161).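 Also: 0% = growth of cultures given vehicle only.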 To be noted: S. cerevisiae sgs1 mgt1 strain, at 50.0 µM, hits give high values. In short, it runs like this:
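Growth of a repair-deficient yeast mutant was monitored after compound treatment and expressed as inhibition relative to vehicle-treated cultures.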

The nature of test [4]: NCI Yeast Anticancer Drug Screen. Data for the cln2 rad14 strain (AID 165).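 Also: 0% = growth equal to vehicle treated cultures.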 To be noted: S. cerevisiae cln2 rad14 strain, at 50.0 µM, hits give high values. In short, it runs like this: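 Growth inhibition, relative to vehicle-treated controls, is the read-out. The test organism is a yeast strain with defined genetic alterations, cln2 rad14.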
Test [5] in a line: NCI Yeast Anticancer Drug Screen. Data for the bub3 strain (AID 167). As to conditions: S. cerevisiae bub3 mutant strain, at 50.0 µM, hits give high values. In short, it runs like this: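 Whole-cell yeast assay. The mutant strain was incubated with compounds, and growth inhibition was determined by comparison with vehicle-treated cells.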
Test [6] is described as follows: NCI Yeast Anticancer Drug Screen. Data for the mlh1 rad18 strain (AID 175). As to conditions: S. cerevisiae mlh1 rad18 strain growth inhibition; at 50.0 µM; hits give high values. In outline:
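Cells of a genetically altered yeast strain, deficient in DNA damage repair, were treated with compound. Their growth was then compared with that of vehicle-treated cultures to give inhibition.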

Compounds without any hit were thinned out: in the full panel of roughly 79,000, 15% have a hit. Unmarked numbers belong to inactive results. Activity calls are given as the source filed them. Rule as the data show it: active = growth inhibition above about 70%; inactive = the rest.

Results on 20 molecules are retold here after PubChem BioAssay (NCI).

`O=[N+]([O-])c1cc(NC(=S)SCc2ccc3c(c2)OCO3)ccc1Cl`: the growth inhibition in test [1] was 82.7% (active); in test [2], 72.2% (active); in test [3] it was 76.7% (active); in test [4], 42.8%; in test [5] it was 56.4%; in test [6] it was 78% (active).

Turning to `CC(=O)OC1C[C@@](C)(O)[C@@]23O[C@@H]2[C@@H]2O[C@]2(C)C3C2OC(=O)C(C)[C@H]12` (stereo not given in full), the growth inhibition in test [1] was -0.25%; in test [2] it was -20.9%; in test [3], -6.85%; in test [4], 7.55%; in test [5], -6.3%; in test [6], -9.6%.

With `CCN(Cc1ccccc1)C(=O)Nc1c(Cl)cccc1Cl`, the growth inhibition in test [1] was -13.5%; in test [2], -30.1%; in test [3], 1.35%; in test [4], -1.5%; in test [5], -9.85%; in test [6], -4.05%.

As to `Cc1cccc2c(CC(N)C(=O)O)c[nH]c12` (stereo not given), the growth inhibition in test [1] was 3.25%; in test [2] it was -19.9%; in test [3] it was -18.9%; in test [4], -23.4%; in test [5] it was -16.6%; in test [6], -3.35%.

Regarding `COc1ccc(COCC[C@H](C)OC2OC(CO)C(O)C(O)C2O)cc1` (stereo not given in full), the growth inhibition in test [1] was 13.9%; in test [2], -8.75%; in test [3], -12.9%; in test [4] it was -6.2%; in test [5] it was 5.25%; in test [6], -71%.

Consider `C=C1C(=O)OC2C1C(OC(=O)/C(=C/CO)CO)CC1(CO1)C1CC=C(C)C21` (stereo not given), for which the growth inhibition in test [1] is 32.2%; in test [2] it was 8.05%; in test [3], 19.8%; in test [4], -2.15%; in test [5], -1.95%; in test [6] it was 9.6%.

On to `Cc1cc(OCc2nnc3n2S(=O)(=O)c2ccccc2N3C)ccc1Cl`, for which the growth inhibition in test [1] is 49.4%; in test [2], 2%; in test [3] it was -21.8%; in test [4], -0.75%; in test [5] it was -30.4%; in test [6] it was -22.4%.

On to `COS(=O)(=O)OC1(SC)C=C(c2ccccc2)SS1` (stereo not given), for which the growth inhibition in test [1] is 73% (active); in test [2], 28.1%; in test [3], 29.2%; in test [4], 9.5%; in test [5], 20.3%; in test [6] it was 72.6% (active).

Consider `Cc1cc(C[C@H]2O[C@@H]3OC(C)(C)O[C@@H]3[C@H]3OC(C)(C)O[C@H]32)c2ccccc2n1`, for which the growth inhibition in test [1] was -4.6%; in test [2], 12%; in test [3] it was 19.9%; in test [4], -4.2%; in test [5] it was 9.1%; in test [6] it was 17.6%.

Take `O=C1c2ccccc2OC(Cl)(c2ccccc2)C1Cl` (stereo not given): the growth inhibition in test [1] is -15.1%; in test [2], -2.4%; in test [3] it was -7.5%; in test [4] it was -21.8%; in test [5] it was 22.7%; in test [6], 2%.

As for `CC1c2c(cc(=O)n(C)c2O)C(=O)N1C` (stereo not given), the growth inhibition in test [1] is 2.15%; in test [2], 0.7%; in test [3] it was -7.85%; in test [4] it was -6.2%; in test [5], -9%; in test [6] it was -2.85%.

Take `Nc1nc(-c2ccccc2)nc(N)c1C=O`: the growth inhibition was -21.8% in test [1]; -21.9% in test [2]; -43.2% in test [3]; -4.95% in test [4]; -6.9% in test [5]; -20.6% in test [6].

Regarding `CCOC(=O)Nc1nc2ccn(C)c2s1`, the growth inhibition in test [1] was 6.3%; in test [2], -6.9%; in test [3], 2.15%; in test [4] it was -6.4%; in test [5], 4.6%; in test [6], -8%.

As to `COC(=O)[C@H](Cc1c[nH]c2ccccc12)NP(=O)(O)OCC1C=CC(n2cc(C)c(=O)[nH]c2=O)O1` (stereo not given in full), the growth inhibition in test [1] was -8.5%; in test [2] it was -7.75%; in test [3], -9.6%; in test [4], 6.8%; in test [5], -13.1%; in test [6], -49.7%.

As to `OCC(O)CS` (stereo not given), the growth inhibition in test [1] is -15.2%; in test [2] it was 0.1%; in test [3], -4.8%; in test [4] it was 36.1%; in test [5], -4.5%; in test [6], -15.5%.

In the case of `CC(=O)Oc1cc(C)c2c(c1C)C1OC(=O)C(C)C1CC2` (stereo not given), the growth inhibition was 12.6% in test [1]; -12.7% in test [2]; 18.6% in test [3]; 16.3% in test [4]; 4.8% in test [5]; 17.1% in test [6].

For `CSc1ccccc1C1CCCCCC1O` (stereo not given), the growth inhibition is 11% in test [1]; 12.8% in test [2]; 5.65% in test [3]; 12.8% in test [4]; -30.6% in test [5]; 10.1% in test [6].

Regarding `OC(CCN1CCC2CCC(C2)C1)(c1ccccc1)c1ccc(Cl)cc1` (stereo not given), the growth inhibition in test [1] was -4.55%; in test [2], -16.1%; in test [3], 14%; in test [4], -26.5%; in test [5], 4.4%; in test [6] it was -17.2%.

Turning to `CCCCNc1ncnc2c1cnn2-c1ccccc1`, the growth inhibition is 7% in test [1]; -1% in test [2]; 3.2% in test [3]; -26.9% in test [4]; -4.75% in test [5]; 0% in test [6].

As to `COc1ccc(OC)c2c3c([nH]c12)C(=O)Nc1nc(N)nc(N)c1C3`, the growth inhibition in test [1] was 42.9%; in test [2], 19.9%; in test [3] it was 30.4%; in test [4], 21.8%; in test [5], 31.9%; in test [6], 40.5%.
